# Bioassay records from PubChem BioAssay.
# This is a sample that favours compounds with a hit; in the whole collection about 1.5% have one here.
# HGIII-sPLA2 inh – Blocks human group III sPLA2 activity | Q9NZ20 | QFRET BODIPY PC-A2 liposome hydrolysis, fluorescence | inhibition, % at 12.2 µM | actives 0.56% (n = 370,000) | AID 743126;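 active = inhibition above mean plus 3 SD of compounds lying within the high and low control bounds, cut at about 19% in these data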
# DAGLB inhibitor – diacylglycerol lipase beta (human) inhibition | inhibition, % at 5.17 µM | actives 0.059% (n = 340,000) | Q8NCG7 | HEK293T DAGLB membrane lysate, EnzChek fluorogenic substrate; in the data active = inhibition above about 34%
# PLCb3 inh – PLC-beta3 (human) inhibition, primary screen | Q01970 | Purified PLC-beta3, fluorogenic substrate, fluorescence | inhibition, % at 12.2 µM | actives 0.18% (n = 370,000); in the data active = inhibition above about 11%
# PLCg1 inh – inhibitors of human phospholipase C gamma1; P19174; purified PLC-gamma1, fluorogenic substrate, fluorescence; inhibition, % at 12.2 µM; actives 0.84% (n = 370,000)
# Target sequence (P19174 whole entry, looked up): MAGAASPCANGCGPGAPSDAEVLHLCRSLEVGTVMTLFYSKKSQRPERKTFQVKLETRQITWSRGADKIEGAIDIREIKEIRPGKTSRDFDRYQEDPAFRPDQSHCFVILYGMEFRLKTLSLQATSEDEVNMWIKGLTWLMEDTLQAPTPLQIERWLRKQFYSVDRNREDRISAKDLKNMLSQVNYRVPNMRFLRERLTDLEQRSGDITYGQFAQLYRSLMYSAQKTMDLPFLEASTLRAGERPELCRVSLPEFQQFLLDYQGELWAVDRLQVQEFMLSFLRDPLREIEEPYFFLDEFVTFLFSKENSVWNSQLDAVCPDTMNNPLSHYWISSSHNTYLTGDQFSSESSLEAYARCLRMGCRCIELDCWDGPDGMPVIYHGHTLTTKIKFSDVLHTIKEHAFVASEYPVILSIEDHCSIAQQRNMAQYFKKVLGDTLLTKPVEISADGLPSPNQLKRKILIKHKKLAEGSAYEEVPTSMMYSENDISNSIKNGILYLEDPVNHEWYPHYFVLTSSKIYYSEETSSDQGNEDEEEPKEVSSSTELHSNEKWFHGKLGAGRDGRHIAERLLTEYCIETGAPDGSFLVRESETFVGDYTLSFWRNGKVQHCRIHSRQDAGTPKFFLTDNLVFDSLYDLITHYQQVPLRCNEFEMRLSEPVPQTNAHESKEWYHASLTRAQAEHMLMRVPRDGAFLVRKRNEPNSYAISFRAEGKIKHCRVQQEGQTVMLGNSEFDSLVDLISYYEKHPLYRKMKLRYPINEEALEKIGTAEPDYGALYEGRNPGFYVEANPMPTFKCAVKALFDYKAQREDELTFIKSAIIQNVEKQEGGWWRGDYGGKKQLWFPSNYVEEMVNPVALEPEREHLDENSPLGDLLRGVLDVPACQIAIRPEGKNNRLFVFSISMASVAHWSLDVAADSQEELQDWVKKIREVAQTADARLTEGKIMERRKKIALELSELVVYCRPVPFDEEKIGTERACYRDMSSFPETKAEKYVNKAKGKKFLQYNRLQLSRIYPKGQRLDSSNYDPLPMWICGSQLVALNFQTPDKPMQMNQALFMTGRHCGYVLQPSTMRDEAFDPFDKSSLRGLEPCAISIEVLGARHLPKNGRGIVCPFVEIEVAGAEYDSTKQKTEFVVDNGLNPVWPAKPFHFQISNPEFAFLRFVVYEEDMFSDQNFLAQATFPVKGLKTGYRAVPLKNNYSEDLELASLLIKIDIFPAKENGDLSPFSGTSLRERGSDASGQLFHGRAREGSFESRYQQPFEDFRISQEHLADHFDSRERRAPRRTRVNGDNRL
# DAGLB confirm – DAGLB (human) inhibition, confirmation screen | actives 73% (n = 190) | shares compounds with DAGLB inhibitor | inhibition, % at 5.17 µM | HEK293T DAGLB membrane lysate, EnzChek fluorogenic substrate;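 active = mean inhibition over triplicate wells above a set limit taken from the primary lipase screen, cut at about 34% in these data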
# PLCg1 ctr – inhibits human PLC-gamma1 in PLC-beta3 counter-screen. shares compounds with PLCg1 inh. purified PLC-gamma1, fluorogenic substrate, fluorescence. inhibition, % at 12.3 µM. actives 3.1% (n = 3,300). AID 743258
# PLCb3 confirm – confirmation of human PLC-beta3 inhibitors; shares compounds with PLCg1 inh; purified PLC-beta3, fluorogenic substrate fluorescence; inhibition, % at 12.3 µM; actives 1% (n = 3,300); AID 743261; in the data active = inhibition above about 11%
# sPLA2 confirm – human GIII-sPLA2 inhibition, confirmation; actives 34% (n = 2,000); shares compounds with HGIII-sPLA2 inh; AID 743280; recombinant hGIII-sPLA2, BODIPY PC-A2 QFRET fluorescence; inhibition, % at 12.2 µM;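 active = mean inhibition across triplicates above the hit cutoff set in the earlier primary screen, cut at about 19% in these data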
# 535nm interf – 535nm fluorescence interference, HGIII-sPLA2 counter-screen; BODIPY FL product fluorescence interference, QFRET; inhibition, % at 12.2 µM; actives 8.5% (n = 2,000); shares compounds with HGIII-sPLA2 inh;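 active = average inhibition above the solvent-only control mean plus 3 SD, cut at about 6% in these data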
# 535nm interf DR – interferes with 535nm fluorescence in dose response counter-screen | IC50, µM | BODIPY FL product fluorescence interference, cell-free | shares compounds with HGIII-sPLA2 inh | 240 tested, under 10 active | AID 743455;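 active = IC50 at or below 10 µM; inactive = IC50 above 10 µM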
# A number is an active result; i = inactive; nt = not tested or not shown. Rule as the data show it, unless noted: active = inhibition above about 9.5%; inactive = the rest.
SMILES,HGIII-sPLA2 inh,DAGLB inhibitor,PLCb3 inh,PLCg1 inh,DAGLB confirm,PLCg1 ctr,PLCb3 confirm,others
CCOc1ccccc1NC(=O)CCCN1C(=S)NC(C)(C)CC1C (stereo not drawn),21.5,i,i,i,nt,nt,nt,sPLA2 confirm=19.9;535nm interf=i
Nc1nc(-c2ccccc2)c(N=Nc2ccc(Cl)cc2)s1,19,51,i,i,84,nt,nt,sPLA2 confirm=34;535nm interf=7.1
CN(c1ccccc1)c1ccc(/C=C(/CCC(=O)O)c2nc3ccccc3s2)cc1[N+](=O)[O-],20,35,i,i,50,nt,nt,
CC1CCCC(C)N1NC(=S)Nc1ccc(OC(F)F)cc1 (stereo not drawn),19.4,i,i,i,nt,nt,nt,sPLA2 confirm=20.0;535nm interf=i
COc1ccccc1/C=N/NC(=O)c1c(-c2ccccc2)noc1C,i,i,i,i,nt,nt,nt,
Cc1ccc(NC2=C/C(=N\S(=O)(=O)c3cccs3)c3ccccc3C2=O)c(C)c1,nt,50,nt,nt,53,nt,nt,
O=C(N/N=C/c1ccc(O)c(O)c1O)/C(=C/c1ccc([N+](=O)[O-])cc1)NC(=O)c1ccccc1,25,35,i,i,i,nt,nt,sPLA2 confirm=29;535nm interf=6.1
Cc1ccccc1-c1nnc2n1N=C(c1ccc(O)c(O)c1)CS2,i,nt,i,i,nt,nt,nt,
CCCC[C@@H](CCCc1ccc(F)cc1)CCC(=O)N(c1ccccc1)c1ccccc1,i,nt,i,i,nt,nt,nt,
CC(CCc1ccccc1)NC(=O)c1cccs1 (stereo not drawn),i,i,12,i,nt,i,i,
Fc1ccc(CNCc2ccco2)cc1,i,i,i,12,nt,i,i,
O=C1CS(=O)(=O)c2ccccc2N1,i,i,i,23.6,nt,21.4,i,
NC(=S)NN=Cc1nccc2ccccc12,i,i,i,i,nt,nt,nt,
CCN(CC)S(=O)(=O)c1ccc(NCC2COc3ccccc3O2)c([N+](=O)[O-])c1 (stereo not drawn),i,i,i,12.2,nt,i,i,
Cn1c(CSCc2ccc(F)cc2)n[nH]c1=S,i,i,i,i,nt,nt,nt,
O=C1C(Nc2ccc(O)cc2)=C/C(=N/S(=O)(=O)c2cccs2)c2ccccc21,i,37,i,20,44,29,11,
COc1ccc(-n2nc(C(=O)Nc3ccc4c(c3)OCO4)c3c4ccccc4n(C)c3c2=O)cc1,i,i,i,11.9,nt,i,i,
O=C(CSc1n[nH]c(=O)n1-c1cccnc1)Nc1ccccc1,i,i,i,i,nt,nt,nt,
CCc1ccc(S(=O)(=O)/N=C2\C=C(Nc3cccc(C(=O)O)c3)C(=O)c3ccccc32)cc1,i,47,i,i,i,nt,nt,
CC(=O)Nc1ccc(NC(=O)COC(=O)c2ccc(C)s2)cc1,i,i,i,10.9,nt,i,i,
C/C(=N/NC(=S)Nc1cccc(C)c1)c1cccc([N+](=O)[O-])c1,i,i,i,i,nt,nt,nt,
Cc1cccc(-n2c(C)n[nH]c2=S)c1,i,i,i,i,nt,nt,nt,
S=C1NC[C@H](Cc2ccccc2)N1CC1CCN(CCCC2CCCCC2)CC1,i,nt,i,i,nt,nt,nt,
CN(C)S(=O)(=O)c1ccc(NCC2COc3ccccc3O2)c([N+](=O)[O-])c1 (stereo not drawn),i,i,i,i,nt,nt,nt,
COc1ccc(-c2ccc(C)cc2)cc1[C@H]1[C@H]2C=CC[C@@H](C)[C@@H]2C(=O)N1Cc1ccccc1,i,i,11,i,nt,i,i,
SMILES,HGIII-sPLA2 inh,DAGLB inhibitor,PLCb3 inh,PLCg1 inh,DAGLB confirm,PLCg1 ctr,PLCb3 confirm,others
CCN(CC)c1ccc(C(=C2C=CC(=[N+](CC)CC)C=C2)c2ccc(N(CC)CC)cc2)cc1,60,53,i,i,105,nt,nt,sPLA2 confirm=61;535nm interf=i;535nm interf DR=i
C#CCNC(=O)C[C@H]1C[C@@]2(C(=O)OC)C(=C[C@H](COCc3ccccc3)O[C@@H]2C)N(Cc2ccco2)C1=O,i,nt,i,i,nt,nt,nt,
Cc1ccc2nc3sc(C(=O)N4CCN(C)CC4)cc3cc2c1,i,nt,i,i,nt,nt,nt,
COc1cccc(-c2noc(C(C)n3nc(C)c([N+](=O)[O-])c3C)n2)c1 (stereo not drawn),i,i,i,11,nt,i,i,
O=C(Cc1ccc(Cl)cc1)NC1CCCN(Cc2ccccc2F)C1 (stereo not drawn),i,i,i,11.8,nt,i,i,
O=C1CC(=C(c2ccccc2)c2ccccc2)C(=O)N1CCCCN1CCN(c2cccc(Cl)c2)CC1,i,45,11,20,53,i,i,
CC12c3ccccc3C(c3ccccc31)C1C(=O)N(c3ccncc3)C(=O)C12 (stereo not drawn),i,i,i,i,nt,nt,nt,
CCOc1ccc(-n2c(SCC(=O)Nc3ccc(S(=O)(=O)Nc4nccs4)cc3)nnc2-c2ccccc2)cc1,i,nt,i,i,nt,nt,nt,
COc1cc(CNc2ccc3[nH]c(=O)[nH]c3c2)ccc1OCc1ccccc1C,i,i,i,i,nt,nt,nt,
Cc1ccc(CSc2nnc(-c3cccs3)o2)cc1C,i,nt,i,i,nt,nt,nt,
COc1ccc(-n2c(SCC(=O)Nc3cc(C)c(NC(=O)c4ccccc4)cc3OC)nnc2-c2ccco2)cc1,i,nt,i,i,nt,nt,nt,
Cc1ccc(-c2cc3nc(-c4ccco4)cc(N4CCN(Cc5ccoc5)CC4)n3n2)cc1,i,nt,i,i,nt,nt,nt,
COc1ccc(NC(=S)N(CCN2CCOCC2)C2CCN(C(C)=O)CC2)cc1Cl,i,i,i,i,nt,nt,nt,
O=C(Cc1ccc(Cl)cc1)NN1C(=O)c2ccccc2C1=O,i,i,i,10.6,nt,i,i,
COC(=O)C1CN(Cc2ccc(F)cc2)CCS(=O)(=O)N1Cc1cn(Cc2ccc(C)cc2)nn1 (stereo not drawn),i,nt,i,i,nt,nt,nt,
CC(C)C[C@H]1COc2cccc(F)c2S(=O)(=O)N1Cc1cn(Cc2ccco2)nn1,i,nt,i,i,nt,nt,nt,
Nn1c(SCc2ccc(Br)cc2)nnc1-c1n[nH]c2c1CCC2,i,nt,i,i,nt,nt,nt,
Cc1onc(-c2c(Cl)cccc2Cl)c1C(=O)NCc1ccccn1,i,i,i,i,nt,nt,nt,
